# Measured values published in PubChem BioAssay.
# Assays:
# [1] = tested on: Human papillomavirus type 1a protein E7 (residues 44-93); test: small molecules binding HPV E7 44-93 – biochemical, small-molecule microarray, residues 44-93, 635 nm fluorescence, primary screen (AID 1108); conditions: fluorescence 635 nm, higher = more signal;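 further: E7 fragment applied at 1 µg/mL in TBST for 1 h at 4 C; score combines spot fluorescence with its signal to noise ratio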
# [2] = hepatitis C replication reporter changes, two-sided – Huh7 cells, luciferase reporter, HCV replication inhibitor project, primary screen (AID 1109); conditions: Huh7 HCV replicon luciferase reporter, 48 h; higher = more signal;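 further: huh7 hepatoma cells harbouring a luciferase neomycin HCV replicon reporter; luciferase luminescence as measure of HCV replicon replication; test concentration not given here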
# [3] = target: Left-right determination factor 2 (Homo sapiens) (UniProt O00292); test: small molecules binding LEFTY2 protein – biochemical, small-molecule microarray, 635 nm fluorescence scan, primary screen (AID 1110); conditions: higher = more signal
# [4] = target: Calmodulin-1 (Homo sapiens) (UniProt P0DP23); test: small molecules binding calmodulin-1 with EGTA – biochemical, small-molecule microarray, Cy5-labelled CALM1, profiling panel (AID 1111); conditions: Cy5-CALM1 binding fluorescence, higher = more signal;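 further: labelled calmodulin applied in Tris saline Tween buffer holding calcium plus EGTA and DTT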
# [5] = target: Calmodulin-1 (Homo sapiens) (UniProt P0DP23); test: small molecules binding Ca-loaded calmodulin-1 – biochemical, small-molecule microarray, Cy5-labelled CALM1, plus calcium, artefact control for SMM control-protein annotation, profiling panel (AID 1112); conditions: Cy5-CALM1 binding fluorescence, higher = more signal;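 further: score merges spot fluorescence with signal to noise from triplicate slides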
# [6] = probe aWnt5a binding to arrayed compounds – biochemical, biotinylated probe, 635/667 nm fluorescence, primary screen (AID 1113); conditions: small-molecule microarray, higher = more signal;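 further: score merges 667 nm fluorescence intensity with signal-to-noise per printed feature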
# [7] = probe aShh binding to arrayed compounds – biochemical, biotinylated probe, 635/667 nm fluorescence, primary screen (AID 1114); conditions: small-molecule microarray, higher = more signal;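 further: probe is biotin-labelled aShh protein from a stem cell growth factor screen; measures binding of labelled protein to compounds printed on the slide; score merges feature fluorescence at 667 nm with signal-to-noise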
# [8] = probe aNog binding to arrayed compounds – biochemical, biotinylated probe, 635/667 nm fluorescence, primary screen (AID 1115); conditions: small-molecule microarray, higher = more signal;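 further: probe is biotinylated aNog protein used at 0.15 µg/mL for 1 h at 4 C; z-score combines 667 nm fluorescence of each spot with its signal to noise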
# [9] = target: Torsin-1A-interacting protein 1 (Homo sapiens) (UniProt Q5JTV8); test: compound microarray binding of lysate hLAP1 – cell lysate, small-molecule microarray, COS7 lysate, 635/667 nm fluorescence, primary screen (AID 1116); conditions: 635 nm fluorescence, higher = more signal
# [10] = target: Alpha-bungarotoxin (Bungarus multicinctus) (UniProt P60615); test: compounds binding labelled alpha-BTX control protein – biochemical, small-molecule microarray, Alexa647 label, 635/667 nm fluorescence, artefact control for SMM control protein annotation, profiling panel (AID 1117); conditions: alpha-BTX-A647 binding fluorescence, higher = more signal
# Alpha-bungarotoxin (Bungarus multicinctus), sequence (P60615 whole entry, looked up): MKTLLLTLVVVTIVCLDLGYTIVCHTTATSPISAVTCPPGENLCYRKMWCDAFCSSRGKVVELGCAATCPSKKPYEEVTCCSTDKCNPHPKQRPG
# Left-right determination factor 2 (Homo sapiens), sequence (O00292 whole entry, looked up): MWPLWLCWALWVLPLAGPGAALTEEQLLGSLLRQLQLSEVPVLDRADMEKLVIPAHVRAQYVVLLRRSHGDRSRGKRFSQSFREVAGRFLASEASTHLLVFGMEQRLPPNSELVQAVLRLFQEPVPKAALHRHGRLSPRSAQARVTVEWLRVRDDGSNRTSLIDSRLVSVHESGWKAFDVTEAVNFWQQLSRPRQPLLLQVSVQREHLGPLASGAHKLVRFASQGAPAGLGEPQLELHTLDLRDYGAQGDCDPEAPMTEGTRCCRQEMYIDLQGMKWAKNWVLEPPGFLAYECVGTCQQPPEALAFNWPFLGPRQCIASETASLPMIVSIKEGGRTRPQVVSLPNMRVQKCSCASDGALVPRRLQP
# Torsin-1A-interacting protein 1 (Homo sapiens), sequence (Q5JTV8 whole entry, looked up): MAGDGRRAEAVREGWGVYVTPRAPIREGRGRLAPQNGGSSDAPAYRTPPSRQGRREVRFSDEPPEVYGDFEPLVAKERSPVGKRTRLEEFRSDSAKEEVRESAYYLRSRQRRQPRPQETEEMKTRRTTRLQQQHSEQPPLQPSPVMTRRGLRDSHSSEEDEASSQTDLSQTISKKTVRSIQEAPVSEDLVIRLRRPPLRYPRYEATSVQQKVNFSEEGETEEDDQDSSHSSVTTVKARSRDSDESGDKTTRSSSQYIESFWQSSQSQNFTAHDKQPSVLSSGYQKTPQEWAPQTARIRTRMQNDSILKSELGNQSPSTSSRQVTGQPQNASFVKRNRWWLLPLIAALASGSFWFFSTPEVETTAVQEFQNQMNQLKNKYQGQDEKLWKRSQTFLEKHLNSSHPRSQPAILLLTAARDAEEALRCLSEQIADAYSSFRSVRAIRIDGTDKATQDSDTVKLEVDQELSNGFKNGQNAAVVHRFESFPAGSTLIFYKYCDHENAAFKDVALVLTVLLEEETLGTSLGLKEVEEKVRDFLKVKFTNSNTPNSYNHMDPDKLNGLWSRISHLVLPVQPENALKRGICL
SMILES,composite z-score [1],z-score [2],composite z-score [3],composite z-score [4],composite z-score [5],composite z-score [6],composite z-score [7],composite z-score [8],composite z-score [9],composite z-score [10]
C=CCOC(=O)[C@@H]1[C@H]2C(=O)O[C@H](c3ccccc3)[C@H](c3ccccc3)N2[C@H](c2ccc(OCCOC(=O)[C@@H]3C[C@@H]4C(=O)N5CCC[C@H]5C(=O)N4[C@@H]3c3cccc(OCCO)c3)cc2)[C@@]12C(=O)Nc1ccc(I)cc12,1.31,-1.01,0.56,1.25,-0.141,-0.0718,-0.264,-0.342,0.972,1.11
O=C(N1CCOCC1)[C@@]1(CCS(=O)(=O)c2ccccc2)COC(c2ccc(OCCCO)cc2)=N1,0.901,-1.18,-1.21,1.25,0.0541,-0.124,0.314,-0.824,0.622,-0.422
CCOC(=O)C[C@H]1[C@H](OC(=O)Cc2ccc3c(c2)OCO3)[C@@H](NC(=O)c2ccccc2)c2cc(OCCCO)ccc2N1C(=O)c1ccc2ccccc2n1,0.594,0.173,0.11,0.481,-0.455,-0.152,0.172,-0.0675,0.761,-0.055
CC1CC/C=C\[C@H]2OC34C=CCN(c5ccc(Cl)cc5)C(=O)[C@H]3N(C(CO)C(C)C)C(=O)[C@]4(C)C2C(=O)O1 (stereo not given in full),-0.806,-0.392,-1.22,-0.505,0.0376,-0.152,-0.154,-0.679,0.184,-0.59
CC(C)NC(=O)[C@@H]1c2ccccc2C(=O)N(Cc2cc(C(F)(F)F)cc(C(F)(F)F)c2)[C@H]1c1ccc(CO)cc1,0.376,-0.153,0.147,0.876,0.221,-0.176,-0.0793,0.735,0.724,0.594
COc1cc2c(cc1OC)CN(C(=O)[C@@H]1[C@H]3C(=O)O[C@H](c4ccccc4)[C@H](c4ccccc4)N3[C@H](c3ccc(O)cc3)[C@@]13C(=O)Nc1ccc(C#CCNC(N)=O)cc13)CC2,0.762,-0.126,0.382,0.186,-0.0936,-0.0367,0.0062,-0.115,0.0623,0.469
CC(C)(C)N1CC=CC23O[C@@H]4C=CCCOC(=O)C4[C@H]2C(=O)N(CCCO)[C@@H]3C1=O (stereo not given in full),-0.371,-1.17,-0.611,-0.801,-0.97,-0.172,-0.0769,-0.118,0.0642,-1.39
COc1ccc(C#Cc2ccc3c(c2)[C@]2(C(=O)N3)[C@H](c3ccc(OCCO)cc3)N3[C@H](c4ccccc4)[C@H](c4ccccc4)OC(=O)[C@H]3[C@@H]2C(=O)N2CCN(c3ncccn3)CC2)cc1,1.25,-1.18,0.201,1.91,0.722,-0.252,-0.262,-0.474,0.45,0.235
C=CC[C@]1(C(=O)NCC(O)CO)N=C(c2ccc(OCCCO)cc2)O[C@H]1c1ccccc1N=[N+]=[N-] (stereo not given in full),1.14,-0.0862,-0.571,1.64,0.479,0.106,1.09,1.68,2.75,-0.0575
CCOC(=O)C1=CC[C@@H](c2cccc(Br)c2)N(S(=O)(=O)c2ccc(C)cc2)[C@H]1c1ccc([N+](=O)[O-])cc1,1.42,-0.802,0.868,0.855,0.69,0.0433,-0.138,0.822,1.1,1.05
COc1ccc(C#Cc2ccc3c(c2)[C@]2(C(=O)N3)[C@H](C(N)=O)[C@H]3C(=O)O[C@H](c4ccccc4)[C@H](c4ccccc4)N3[C@@H]2c2ccc(O)cc2)cc1,1.48,-2.51,0.422,0.539,0.686,-0.12,-0.0904,-0.215,1.09,1.05
Cc1ccc(N2C(=O)c3ccccc3[C@](C)(C(=O)NC(C)C)[C@@H]2c2ccc(CO)cc2)nc1,-1.24,-0.406,-3.6,-1.12,-0.862,-0.219,-0.49,-0.441,0.177,0.24
C=C(COC)C(=O)CC[C@H](OC(=O)c1ccccc1-c1ccccc1C(=O)O)c1ccc(OCCO)cc1,0.701,-1.06,0.419,0.0421,-0.774,-0.148,0.351,0.229,3.05,1.16
[N-]=[N+]=Nc1ccccc1[C@H]1OC(c2ccc(OCCCO)cc2)=N[C@@]1(Cc1ccccc1)C(=O)NCc1ccccc1,1.4,-3.14,0.364,0.503,-0.171,-0.0492,0.0723,-0.261,0.832,0.421
O=C1N(CCS(=O)(=O)c2ccccc2)Cc2ccccc2C[C@@]12COC(c1ccc(OCCCO)cc1)=N2,1.08,-2.31,0.906,0.303,0.87,0.0561,-0.0858,0.618,1.56,2.33
COC(=O)[C@@]1(Cc2ccccc2)[C@H]2c3cc(C(=O)N4CCCC4)n(CCO)c3C[C@H]2CN1C(=O)c1ccccc1,0.34,-1.02,0.167,2.71,1.07,0.853,0.436,0.922,3.95,1.48

SMILES,composite z-score [1],z-score [2],composite z-score [3],composite z-score [4],composite z-score [5],composite z-score [6],composite z-score [7],composite z-score [8],composite z-score [9],composite z-score [10]
CN1C(=O)C2C=CC(C(O)c3ccc(F)cc3)N(N3CCCCC3)C2C1=O (stereo not given),0.491,0.269,-0.781,1.72,1.23,0.212,0.949,0.893,2.05,0.164
CN(C)C(=O)[C@@]1(CCC(=O)OC(C)(C)C)COC(c2ccc(OCCCO)cc2)=N1,1.08,-0.594,-1.04,0.38,0.816,-0.127,0.261,1.52,1.54,0.728
C[N+](C)(C)CCCC[C@@H]1NC(=O)[C@H]2C[C@@H](C(=O)NCCCCCCN)[C@@H](c3cccc(OCCO)c3)N2C1=O,1.4,0.347,1.39,1.11,1.13,0.469,0.705,2.31,1.21,0.995
C=CC[C@@]1(C(=O)NCC(O)CO)N=C(c2ccc(OCCCO)cc2)O[C@@H]1c1ccccc1 (stereo not given in full),1.21,0.235,-0.834,2.22,0.971,0.512,0.786,-0.419,3.73,2.59
CC(C)(C)OC(=O)CC[C@]1(C(=O)N2CCCCC2)N=C(c2ccc(OCCCO)cc2)O[C@H]1c1ccccc1CN=[N+]=[N-],0.804,-2.03,0.888,0.958,0.566,0.0044,0.439,0.659,2.52,0.12
Cc1ccc(-c2cccc(=O)o2)cc1,-1.01,0.488,0.418,-1.18,-0.802,-0.145,-0.138,0.11,-0.101,-0.391
CC(C)C(CO)N1C(=O)[C@@H]2[C@H]3C(=O)OCC=C[C@H]3OC23C=CCN(CCN2CCOCC2)C(=O)[C@@H]13 (stereo not given in full),-0.0831,-0.911,-0.0025,-0.229,-1.32,-0.176,-0.0709,-0.0719,-0.128,0.451
Cc1ccc(F)cc1S(=O)(=O)N[C@@H]1CCN(C(=O)c2ccc(OC(C)C)cc2)C1,0.801,-0.0287,1.08,0.237,-0.603,-0.032,0.0121,-0.425,0.521,0.247
C=CC[C@@]1(C(=O)NCCN2CCOCC2)N=C(c2ccc(OCCCO)cc2)O[C@@H]1c1ccccc1,1.46,-1.34,0.902,-0.0984,-0.0501,0.0873,-0.0093,1,1.06,0.991
NC(=O)NCC#Cc1ccc2c(c1)[C@]1(C(=O)N2)[C@H](c2ccc(OCCO)cc2)N2[C@H](c3ccccc3)[C@H](c3ccccc3)OC(=O)[C@H]2[C@@H]1C(=O)N1CCN(c2ncccn2)CC1,0.833,-0.488,0.259,0.362,0.492,-0.0977,0.156,0.042,0.655,1.21
COCCOC(=O)N1C(=O)[C@@]2(c3cc(C#CCC(C(=O)OC)C(=O)OC)ccc31)[C@H](C(=O)N1CCCCCCC1)[C@H]1C(=O)O[C@H](c3ccccc3)[C@H](c3ccccc3)N1[C@@H]2c1ccc(O)cc1,1.37,-0.586,0.485,1.1,0.624,0.244,-0.0422,2.33,0.166,1.3
C=CCNC(=O)[C@@H]1[C@H]2C(=O)O[C@H](c3ccccc3)[C@H](c3ccccc3)N2[C@H](c2ccc(O)cc2)[C@@]12C(=O)Nc1ccc(C#CCCO)cc12,-0.379,-0.439,-0.144,-0.0464,0.0653,-0.0792,-0.484,-0.372,-0.275,-0.04
O=C(CS)NCCCCCNC(=O)[C@@H]1C[C@@H]2C(=O)N3CCC[C@H]3C(=O)N2[C@@H]1c1ccc(O)cc1,0.922,0.0311,0.0978,0.195,0.194,-0.0758,0.499,-0.152,0.375,0.542
CCCN1C(=O)[C@@H]2Cc3c([nH]c4ccccc34)[C@@H](c3cccc(O)c3)N2C1=O,0.672,-0.197,0.326,0.0779,-0.346,-0.176,-0.221,-0.0737,-0.489,0.414
COC(=O)c1ccc(OC)c(/C=C\CC(CCc2ccccc2)OC(C)=O)c1 (stereo not given),-0.498,-1.1,-0.274,-0.42,-0.134,-0.152,-0.214,-0.192,-0.343,0.516
